Compound activity (PubChem)
GLP-1R agonist = qHTS of GLP-1 Receptor Agonists; HEK293 GLP-1R CRE-luciferase, luminescence, 4-6 h; cells express a hypersensitive GLP-1R form; 0.007% of 380,000 active; Potency, µM (series often up to 45.6 µM), most hits filed as activators; Glucagon-like peptide 1 receptor (Homo sapiens), P43220
Target sequence (P43220 whole entry, looked up): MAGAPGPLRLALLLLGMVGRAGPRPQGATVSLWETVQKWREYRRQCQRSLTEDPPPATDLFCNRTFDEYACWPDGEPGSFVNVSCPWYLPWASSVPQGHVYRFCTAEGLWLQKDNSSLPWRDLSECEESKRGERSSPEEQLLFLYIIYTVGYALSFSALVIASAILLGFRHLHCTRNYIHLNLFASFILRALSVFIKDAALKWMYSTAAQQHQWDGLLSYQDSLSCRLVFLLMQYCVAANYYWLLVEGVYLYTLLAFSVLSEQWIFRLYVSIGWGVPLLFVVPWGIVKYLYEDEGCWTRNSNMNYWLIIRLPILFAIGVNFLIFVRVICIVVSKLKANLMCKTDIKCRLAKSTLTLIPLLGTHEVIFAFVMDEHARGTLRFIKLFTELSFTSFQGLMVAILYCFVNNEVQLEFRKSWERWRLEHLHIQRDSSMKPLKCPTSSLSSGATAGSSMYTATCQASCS
BRCA1 expr act = qHTS Assay to Identify Small Molecule Activators of BRCA1 Expression | MCF7-BRCA1-FFLuc reporter, luminescence, 48 h; response scale: scaled: vehicle 0%, 10 µM genistein 100% | Potency, µM (titrated, usually from 46.1 µM), usual class: activators | 1.1% of 380,000 active; further: nearly all actives have a fitted effect of over 80% in size
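48 h compound treatment of MCF7-BRCA1-FFLuc cells (phenol-red free MEM, 37 °C), then 15 min with luciferase substrate and luminescence imaging.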
HEK293 tox = qHTS of GLP-1 Receptor Inverse Agonists: Cytotox Screen; AID 624418, 2012; Potency, µM (titrated, usually from 38.3 µM), usual class: inhibitors; 0.13% of 410,000 active; HEK293 cAMP-luciferase reporter cells, luminescence, 24 h;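 further: loss of luciferase light is scored as toxicity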
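Here, cytotoxicity is scored as loss of luminescence. The MLSMR collection was tested on cells seeded in medium containing 10% Nu serum, with a 24 hr compound exposure preceded by 12 hours of culture.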
GLP1R inv ag = qHTS of GLP-1 Receptor Inverse Agonists (Inhibition Mode); HEK293 GLP-1R CRE-luciferase, luminescence, 24 h; GLP-1R form is constitutively active; 1.6% of 410,000 active; AID 624417, 2012; Potency, µM (top dose mostly 38.3 µM), actives largely listed as inhibitors; Glucagon-like peptide 1 receptor (Homo sapiens), P43220; further: nearly all actives have a fitted effect of over 55% in size
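Constitutively active GLP-1R drives a cAMP-responsive luciferase in stably transfected HEK293 cells; test compounds are added after overnight (12 h) attachment and left 24 hr, and signal loss in luminescence marks inhibition.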
Of the large screens only hits and unclear results are named; the others gave an inactive call. An excerpt weighted towards active compounds, which were near 2.6% of everything screened. The call rests on the fitted dose curve; in most records, active means well fitted curve in the direction sought with a large enough effect; inconclusive means small, poorly fitted or top-dose-only effect, or another doubt; inactive means no such curve, though single readings can be large; an effect the other way counts as inactive or inconclusive.

CCCC(NCC(O)COc1ccc(-c2ccccc2)cc1)c1ccccc1 (stereo not drawn)	HEK293 tox inconclusive, GLP1R inv ag 12.6µM
CC1=CC(C)(C)N(C(=O)c2ccccc2)c2ccc(C)cc21	GLP1R inv ag inconclusive
C/C(=N\Nc1ccc(S(=O)(=O)N2CCOCC2)cc1[N+](=O)[O-])C(C)C	none
Cc1c(CC(=O)NCc2ccccc2Cl)c(=O)oc2cc(O)ccc12	GLP1R inv ag inconclusive (no result: GLP-1R agonist, BRCA1 expr act)
CCn1nc(C)c(CN2CCc3c([nH]c4ccccc34)C2C(C)(C)C)c1C (stereo not drawn)	GLP1R inv ag 7.08µM
COc1ccc(-c2cn(Cc3ccc(C)cc3)nn2)cc1	BRCA1 expr act 8.91µM
CN(C)CCCCCCCCCCC(=O)/C=N/O	GLP1R inv ag 10µM
COc1ccc(CNC(=O)c2cc3sccc3n2Cc2ccc(C)cc2)cc1	none
Cc1c(NC2(C#N)CCCC2)c(=O)n(-c2ccccc2)n1C	none
O=c1c(-c2ccc3c(c2)OCCO3)coc2cc(OC3OC(CO)C(O)C(O)C3O)ccc12 (stereo not drawn)	BRCA1 expr act inconclusive
O=C(O)c1ccc2c(c1)C(=O)N(CCc1c[nH]c3ccccc13)C2=O	BRCA1 expr act 7.94µM
CC1CCN(C(=O)CSc2nc3ccccc3[nH]2)CC1	BRCA1 expr act 3.55µM
CCOc1ccc(OCc2ccc(C(=O)NN=Cc3ccc[nH]3)cc2)cc1	HEK293 tox 2.2µM, GLP1R inv ag inconclusive
O=C(C=C(C(=O)c1ccccc1)c1ccccc1)c1ccccc1	GLP1R inv ag 8.9µM
N#C/C(=C\c1ccc(N2CCCCC2)o1)C(=O)Nc1cccc(Br)c1	BRCA1 expr act 1µM, HEK293 tox inconclusive
Cc1ccc(C(=O)Nc2ccc(Br)cc2)cc1S(=O)(=O)N1CCOCC1	GLP1R inv ag inconclusive
Cc1ccc(C)c(N=Nc2nc3ccccc3n2C)c1	HEK293 tox inconclusive, GLP1R inv ag inconclusive
O=C(NC(=S)NCCO)c1sc2ccccc2c1Cl	BRCA1 expr act 11µM
O=C(NNc1ccccc1)/C(=C\c1cccnc1)NC(=O)c1ccccc1	GLP1R inv ag 3.55µM
Cc1cccc(-c2nc(NCCCN3CCOCC3)c3ccccc3n2)c1	HEK293 tox inconclusive, GLP1R inv ag 8.91µM
COc1ccc(OC)c(-c2nn(-c3ccccc3)cc2C(=O)N2CCc3ccccc3C2)c1	GLP1R inv ag 12.6µM
Cc1cc(C)cc(NC(=O)C(=O)NCCc2sc(-c3cccc(F)c3)nc2C)c1	none (no result: GLP-1R agonist, BRCA1 expr act)
CC(Nc1nc(-c2ccc(F)cc2)cs1)c1nc2cc(C(F)(F)F)ccc2n1CCOCCO (stereo not drawn)	none
O=C(NCc1ccccc1CN1CCCC1)c1ccc(S(=O)(=O)Nc2ccccc2F)cc1	none
c1cnc(SCCCOc2ccc3ccccc3c2)nc1	BRCA1 expr act 11µM
CCNC(=O)c1sc2cc(C)ccc2c1Cl	BRCA1 expr act 7.08µM
CC1CCN(C(=O)COC(=O)c2c[nH]c3ccccc23)CC1	BRCA1 expr act 7.1µM, GLP1R inv ag inconclusive
CC(=O)c1ccc(NC(=O)Nc2cccc3ccccc23)cc1	BRCA1 expr act 3.98µM
Cc1cccc(N2CCN(C(=S)c3ccc4c(c3)OCO4)CC2)c1	HEK293 tox inconclusive, GLP1R inv ag 11µM
Cc1cc(-c2ccco2)c(C#N)c2nc3ccccc3n12	BRCA1 expr act 2.82µM
C/C(N)=C(/C#N)C(=O)CSc1nc2ccccc2[nH]1	BRCA1 expr act 7.94µM
Cc1ccc(N(Cc2cccs2)C(=O)COc2cccc(C)c2)cc1	GLP1R inv ag inconclusive (no result: GLP-1R agonist)
CC(C)COc1ccc(C(=O)Nc2ccc([N+](=O)[O-])cc2)cc1	none
CC1(C)Cc2c(sc(NC(=O)COc3ccc(Cl)cc3)c2C#N)C(C)(C)N1	GLP1R inv ag 5.6µM
CCOC(=O)c1cc(C(=O)NCc2ccc(Cl)cc2Cl)nn1C	none
CC1=C(c2ccc(C(C)C)cc2)S(=O)(=O)NC1=NCCCN1CCN(c2ccccc2F)CC1	GLP1R inv ag inconclusive (no result: GLP-1R agonist, BRCA1 expr act)
COCC(=O)Oc1cc(-c2ccc(C)cc2C)c(OC(=O)COC)c(-c2ccc(C)cc2C)c1	GLP1R inv ag 2.5µM
O=C(Cn1cc(SCc2cccc(C(F)(F)F)c2)c2ccccc21)N1CCCCCC1	GLP1R inv ag 7.9µM (no result: GLP-1R agonist, BRCA1 expr act)
Cc1ccc2c(Cl)c(C(=O)NCCc3ccccc3)sc2c1	BRCA1 expr act 3.16µM
FC(F)(F)c1nc(N2CCCC2)ncc1-c1nnnn1-c1ccc(Cl)cc1	GLP1R inv ag 7.1µM
O=C1c2ccccc2NC(c2cc(Br)c3c(c2)OCO3)N1Cc1ccco1 (stereo not drawn)	none (no result: GLP-1R agonist, HEK293 tox, GLP1R inv ag)
CN1C(=O)C2(c3ccccc31)N(c1cccc(C(F)(F)F)c1)C(=O)CS2(=O)=O (stereo not drawn)	none
OC(CNC1CCCC1)COc1ccc(-c2ccccc2)cc1 (stereo not drawn)	GLP1R inv ag 8.91µM
C=CCc1cccc(/C=N/NC(=O)CCCNc2ccc(C)cc2)c1O	HEK293 tox inconclusive, GLP1R inv ag 10µM
Cc1c(C(=O)N2CCN(Cc3ccccc3)CC2)oc2c1C(=O)CCC2	none
CC(C)(C)c1ccc(C(=O)C[n+]2ccccc2Cl)cc1	BRCA1 expr act 7.94µM (no result: GLP-1R agonist, HEK293 tox, GLP1R inv ag)
Cc1cc(O)cc(O)c1-c1onc(C(F)(F)F)c1-c1cscn1	GLP1R inv ag 7.94µM
CC(C)(CO)NCc1cccc(OCc2ccc(Cl)cc2)c1	GLP1R inv ag inconclusive
O=C(Nc1nc(-c2cccs2)cs1)c1cccc(S(=O)(=O)N2CCCCCC2)c1	GLP1R inv ag 5.6µM
Cc1ccc(N/N=C/c2c(O)cc(C)oc2=O)cc1	GLP1R inv ag inconclusive
Cc1cc(C)n2nc(CNS(=O)(=O)c3ccccc3)nc2n1	none (no result: GLP-1R agonist, BRCA1 expr act)
CN(CC(=O)Nc1cccc(F)c1)CC(=O)Nc1cccc(S(=O)(=O)N2CCCCCC2)c1	HEK293 tox inconclusive, GLP1R inv ag inconclusive
COc1ccc(C(=O)N/N=C/C(=O)c2ccccc2)cc1	BRCA1 expr act 5.62µM
Fc1ccc2cnc(-c3ccccc3)c(-c3cc(C(F)(F)F)cc(C(F)(F)F)c3)c2c1	GLP1R inv ag 4.5µM
O=C(CCCOc1ccccc1)Nc1ccc(Br)cc1	none
O=C(C1CCN(CCCc2ccccc2)CC1)N(CCc1ccccc1)Cc1ccccc1	HEK293 tox inconclusive, GLP1R inv ag 10µM
CCOc1ccccc1NC(=O)Cn1ncc2c([nH]c3ccccc32)c1=O	none (no result: GLP-1R agonist, BRCA1 expr act)
COc1ccc(N2CC(c3nc(-c4ccccc4C)no3)CC2=O)cc1Cl (stereo not drawn)	none (no result: GLP-1R agonist, BRCA1 expr act)
Cc1ccccc1C(=O)N(Cc1ccc(N(C)C)cc1)Cc1ccco1	GLP1R inv ag inconclusive (no result: GLP-1R agonist, BRCA1 expr act)
